Our source for the median seed-adjusted z-score values is PubChem BioAssay AID1347426 (Functional Genomics Laboratory (NCATS/FGL), 2020).

Out of some 31,000 sequences screened, about 1,400 (4.5%) were called active.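 The calls were made as follows: active = median seed-adjusted z-score above 1 or below -1; inactive = the rest.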 This excerpt belongs to a sample that is enriched for actives.

The nature of the assay: Novel Modifiers of Survival Motor Neuron (SMN) Protein: Gene Identification via Genome-wide siRNA Screen. Particulars: HEK293T SMN2-luciferase reporter, siRNA knockdown, 72 h; actives lie on both sides. An excerpt:
Spinal muscular atrophy (SMA) is the most common neuromuscular autosomal recessive disorder and one of the leading genetic causes of infant death. SMA results from mutations inducing loss of function or deletion in the survival of motor neuron-1 gene (SMN1), leading to deficiency of the survival motor neuron (SMN) protein. Although a second nearly identical gene, SMN2, is retained in humans, its expression primarily produces an aberrantly spliced isoform that is largely unstable and quickly degraded. We performed a genome-wide RNAi screen using a cell-based reporter assay to identify genes and pathways that modulate SMN protein stability. The screen identified over 200 genes that led to the greatest increase or decrease in luciferase expression.
Using HEK293T cells stably expressing a luciferase reporter that combines the promoter and splicing based cassettes in tandem with the major portion of the native SMN2 cDNA with luciferase, we performed a genome-wide RNAi screen to identify modulators of SMN protein levels. Luciferase is expressed when full-length SMN protein is generated with luminescence signal proportional to SMN protein levels. Our luciferase-based reporter assay was used to screen Ambion Silencer Select Human Druggable Genome siRNA library (10418 genes, 3 unique siRNAs per gene) using lipid-based reverse transfection.
Briefly, 1 pmol of each siRNA was spotted to a well of a 384-well plate (Corning, Corning, NY) and 20 microL of serum-free DMEM containing […] of Lipofectamine RNAiMax (Life Technologies, Carlsbad, CA) was then added to each well. Transfected cells were maintained at 37 degrees C in 5% CO2 for 72 hours, 20 microL of ONE-Glo Reagent (Promega) was added to wells for luciferase quantification. Raw luminescence reads were normalized to Ambion(R) Silencer(R) Negative Control #2 siRNA, then log10 transformed. A robust statistical measure of median absolute deviation (MAD) to standardize siRNA activities from each screen. Common Seed Analysis was used to help prioritize clean hits as opposed to those appearing to arise from seed based off-target effects. Candidate modulators were defined as the genes having a MAD score greater than 1.0 or less than -1.0.
Background: In a reporter assay the amount or activity of a reporter protein is the signal.
For GGUGCAAGAGAGUCCGUUUTT against D2HGDH, the median seed-adjusted z-score was -0.637 (inactive). The figure for CCAGUGCUCCCGAAACUGATT against KRTAP5-5 is -1.07 (active); for GGAGAUUGUUUCACGGAAATT against TBC1D23 it is 0.0932 (inactive); for CUAAUGAGUUUGUCUAAUATT against PKDREJ it is 0.376 (inactive). The same measure for CAAUGGUGUCUACAAGAUUTT against SLCO1C1: 0.071 (inactive). The same measure for AGAUCAACCUGCUUCCCGATT against PDK2: -0.481 (inactive); for GCAGGAGACUCAAAGAUUUTT against DDO: -0.202 (inactive); for CGUUAUCUUCAUCACCUAUTT against ABCC10: -1.56 (active). On to GAUGUAAACCCUGAACUAATT against CSRP2, for which the median seed-adjusted z-score was -0.829 (inactive).

On to GAAUGUUAGUAGACGGGUUTT against IKZF5, for which the median seed-adjusted z-score was 0.399 (inactive).

With CAUGCUCGUGGGUAACAAATT against RAB25, the median seed-adjusted z-score is -0.04 (inactive).

For GCUUUGAUUUCACCAACAATT against GCM2, the median seed-adjusted z-score was -0.241 (inactive). In the case of GUUACGACCUGGAAGAUUATT against SPATA5L1, the median seed-adjusted z-score is 0.252 (inactive). The same measure for CUACUCAACAGACAUAAUATT against TRIP13: 1 (active). The same measure for GACCCAUUGCUGUCCAACATT against EMID1: 0.979 (inactive); for CCAAAGAACUUAAGGAUUUTT against NEURL2: 1.39 (active). The figure for GCUAGAGAUUGACCAGAAATT against NUDC is -0.227 (inactive); for GCAUCGACAUGGUUUCCGATT against GABRB3 it is 0.0757 (inactive); for GGAAUUACGGAGAUAUAGATT against TRRAP it is -1.25 (active). As to GCUUAUCUCGGCAAUCAAATT against PAPPA2, the median seed-adjusted z-score was -0.173 (inactive).

As for UGAGCAGUGAGAACCCAUATT against PEAR1, the median seed-adjusted z-score was 0.071 (inactive).

Consider GGAUCAUGCUGAGAUGCAATT against RASAL2, for which the median seed-adjusted z-score was 0 (inactive). The figure for AGAGGAUCCUGAACUCCAATT against MYO19 is 0.0987 (inactive); for CCAGGCUAUCUUUCCGAUATT against PTPN3 it is -0.535 (inactive). The figure for GUUACUUCCGAAUCCAUGATT against ZNF627 is 0.204 (inactive). The figure for GCAGUGUAUAGAACGAGAATT against RNGTT is -1.55 (active); for GCAUCUAUGUAACAAAGAUTT against DLG4 it is -0.498 (inactive); for GGAUCGAUAUCAAGAUAUUTT against AVEN it is 0.184 (inactive). As for CCACUUCAAGAAAACUUCATT against ZSCAN22, the median seed-adjusted z-score is 0.277 (inactive).

Regarding GGAGCGAAAUGUUCAGGUUTT against PSPH, the median seed-adjusted z-score was -0.518 (inactive). The same measure for CCUCUAGAAGGAUCUAAUATT against MMP19: 0.43 (inactive). The figure for GAUGCUGGUUGGUUCGAUATT against MFSD4 is -1.89 (active); for AAAAGAGACUGAUCAUCCATT against NR2F6 it is -0.681 (inactive). The same measure for GCAGUACGGAAGCUACCGATT against SS18L1: -0.174 (inactive). On to GCAAGGCAAUGCAAACGAATT against DDX43, for which the median seed-adjusted z-score is -0.452 (inactive).

Turning to GGACAAGUAGCAAAGCGAATT against SLC7A14, the median seed-adjusted z-score is 0.132 (inactive). The figure for GCACCUAUGAGGAAAAUGATT against LAMB2 is 1.12 (active); for GAAUUAGAGUUGAGGGUAATT against MYBPC1 it is 0.295 (inactive). With CGCCUCAACCUGAUCAUCATT against ENPP7, the median seed-adjusted z-score is -0.478 (inactive). The same measure for AACCUAUGCGUAUCCAGUATT against SNRPA: -2.09 (active); for CAUCAUUACCAGAGCUACATT against RLN1: 0.0637 (inactive). The figure for AGACCGACCUGGGCAUGAATT against SARM1 is 0.343 (inactive).

Consider GCUGACUACUUGAAGUUCATT against DYRK1A, for which the median seed-adjusted z-score is -1.3 (active). The same measure for CUAUCCAACUCAAACGAUUTT against USP9Y: 0.012 (inactive); for CAUUGACCACUACAAGUAATT against ITFG1: -0.417 (inactive); for AAGUUCCUAUCGGUCGUAUTT against HBZ: -0.0054 (inactive). For the sequence CUUUAAGACUCAUAACGAATT against GTF2E2, the median seed-adjusted z-score is -1.32 (active).

Take GGACAGAUCUGCAAAGAGATT against CETP: the median seed-adjusted z-score is 0 (inactive).

With GCUCAACUCUCAUUCGGCATT against ZNF550, the median seed-adjusted z-score was 0.131 (inactive). The same measure for AGCUCCCUGCCUUUAAUAATT against CHPF: 0.248 (inactive). The figure for GGAUACAAAGCACAUAACATT against UBE2D4 is 0.232 (inactive); for GGAUGGUGGCGUCCAAGAUTT against PSMB10 it is 0.00939 (inactive); for GACCGAGAAGUACCGCUGATT against HBZ it is -0.0054 (inactive).

Take GUUCCUCACUUAUCGCUAUTT against ADAMTSL3: the median seed-adjusted z-score is -0.0419 (inactive).
